Source: PubChem BioAssay
In the library only some 8.1% were active in any assay of this set; here they are far more common.
ClpP mod: qHTS Assay for Activators of ClpP | ATP-dependent Clp protease proteolytic subunit (Bacillus subtilis (strain 168)), P80244 | purified B. subtilis ClpP, FRET peptide cleavage, 20 min | Potency, µM (series often up to 57.5 µM), inactives show at the top dose activity change, negative = active | 340,000 tested, 1.9% active; active = well fitted falling curve with a large enough effect; inconclusive = small, poorly fitted or top-dose-only effect; inactive = no such curve, though single readings can be large or run the other way; note: the source files actives as falling curves though it sought activators and does not explain the sign; nearly all actives have a fitted effect of over 65% in size
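FRET quenching reversal measured ClpP activation: 10 microg/mL B. subtilis ClpP at pH 8 with the FRET-FV decapeptide, read at 430 nm after 320 nm excitation. The 20-min minus 0-min signal was scaled between DMSO/no-enzyme wells and ADEP (5.8 microM final).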
RORgamma inh: blocks mouse ROR gamma transcriptional activity; AID 2551; 310,000 tested, 5.4% active; Potency, µM (titrated, usually from 53.6 µM), without a hit: top-dose activity change, negative = inhibition, usual class: inhibitors; Drosophila S2 Gal4-RORgamma UAS-luciferase reporter, 20 h; P51450; note: % is set by controls: 0 for no effect and ±100 for the full control effect; nearly all actives have a fitted effect of over 60% in size
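Luciferase reporter read in Schneider cells carrying Gal4-RORγ (mouse) and UAS-Photinus luciferase; cells given compound 1 h before 700 uM copper sulfate induction, then incubated 20 h at ambient temperature.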
Epigenetic derep: epigenetic control regulation, reporter derepression; 280,000 tested, 0.2% active; murine LDR cells, GFP reporter derepression, 30 h; Potency, µM (top dose mostly 53.9 µM), inactives show top-dose GFP activation, actives largely listed as activators; note: % of control where 0% means no effect; nearly all actives have a fitted effect of over 60% in size
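Readout is the number of GFP-expressing murine LDR cells, counted by cytometry following washing. Cells were treated with compound for 30 h at 37 C; the stably integrated CMV-GFP locus is normally silent.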
VP16 counter: inhibits Gal4-VP16 luciferase reporter, ROR gamma counter-screen; Drosophila S2 Gal4-VP16 UAS-luciferase, luminescence, 20 h; Potency, µM (titrated, usually from 53.6 µM), inactives show at the top dose activity, negative = inhibition, hits mostly inhibitors; 310,000 tested, 3.5% active;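 note: Gal4-VP16 expression switched on by copper sulfate through the metallothionein promoter; % is set by controls: 0 for no effect and ±100 for the full control effect; nearly all actives have a fitted effect of over 50% in size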
Sfp PPTase inh: Sfp phosphopantetheinyl transferase inhibition; AID 1490; Q9F4F7; Potency, µM, inactives show largest response in the series, negative = inhibition, hits mostly inhibitors; Biochemical Sfp PPTase activity, qHTS; 310,000 tested, 3.5% active;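 note: the enzyme is Sfp with the accession as filed and its product quenches rhodamine fluorescence; 0% = enzyme reaction without inhibitor and -100% = no enzyme wells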
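Fluorescence-quenching assay with 15 nM Sfp, 5 uM rhodamine-CoA and 12.5 uM BHQ-2-labelled ybbR peptide in pH 7.6 Hepes/MgCl2 buffer. Enzyme was pre-incubated with compound for 15 min at room temperature. Rate was taken from the 30-min fluorescence change (525/598 nm).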
PINK1 expr mod: changes PINK1 expression | PINK1 immunofluorescence, high-content cytometry, 24 h | Potency, µM (doses to about 76.6 µM), for the others: at the highest dose activation (PINK1 increase), most hits filed as activators | 410,000 tested, 0.2% active; active = well fitted activation curve with a large enough effect; inconclusive = small, poorly fitted or top-dose-only effect; cell line not stated here; note: % of control where 0% means no effect; nearly all actives have a fitted effect of over 65% in size
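Readout is PINK1 immunofluorescence, quantified alongside mitochondrial, cell and nuclear markers by laser-scanning microplate cytometry. Cells from a stable line were exposed to compound titrations (5 concentrations) for 24 hours, with CCCP controls.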
Active calls of the source: *; u = inconclusive; x = no result shown; ! = a repeat was not active; [ ] = another dose, or the depositor's remark. Unless noted, calls come from the whole dose curve; as a rule, active = well fitted curve in the direction sought with a large enough effect; inconclusive = small, poorly fitted or top-dose-only effect, or another doubt; inactive = no such curve, though single readings can be large; an effect the other way counts as inactive or inconclusive. Potency is the fitted concentration of half-maximal effect.

SMILES | ClpP mod | RORgamma inh | Epigenetic derep | VP16 counter | Sfp PPTase inh | PINK1 expr mod
Cc1ccc(-n2c(C)cc(/C=N/NC(N)=S)c2C)cc1 | -5% | 2.8µM* | u | 4.5µM* | -10% | 1%
CC(C)Oc1ccc(-c2nc(-c3cccnc3)no2)cc1 | -4% | x | x | x | x | 4%
COC(=O)c1ccc(Cn2c(O)c(N=NC(N)=S)c3ccccc32)o1 | 0% | 1.1µM* | 6% | 13µM* | -14% | 0%
COCc1cc(C)n(CC(=O)Nc2ccc(Cl)cc2Cl)c(=O)c1C#N | 25µM* | 41% | -4% | 4% | 2% | 0%
COc1cc(Cl)c(C)cc1NC(=O)C1CCN(c2nc3ccccc3n3cccc23)CC1 | -2% | x | u | x | x | 2%
COc1ccccc1NC(=O)Nc1cnccn1 | x | 1% | 1% | 2% | 8% | -2%
COc1ccc(-n2ncc(N(C)n3cccc3)c(Cl)c2=O)cc1 | -1% | -52% | -2% | -9% | 15% | 0%
Oc1ccc2c(c1)C1CCCC1(N1CCOCC1)O2 (stereo not drawn) | 0% | 27%[0.365 µM] | 1% | x | 50µM* | -1%
Cc1ccc(N2CCN(C(=S)c3ccc(-c4ccccc4[N+](=O)[O-])o3)CC2)cc1 | 2% | -6% | -1% | -2% | 18µM* | 1%
COc1ccc(OC)c(C2CC(=O)N3CN(c4ccccc4F)CSC3=C2C#N)c1 (stereo not drawn) | 2% | 15% | -2% | -1% | u | 1%
COc1ccc(-c2nc(CSCC(=O)N3CCN(c4ccccc4F)CC3)c(C)o2)cc1 | u | x | 0% | x | x | 0%
COC(=O)c1c(NC(=S)NN2CCOCC2)sc2c1CCCC2 | x | 1.3µM* | -1% | 4µM* | 6% | 8%
CCOC(=O)Cc1ccc(NC(=O)Nc2cccc(OCc3cc(=O)n4cc(C)ccc4n3)c2)cc1 | -3% | x | 6% | x | x | 0%
Nc1c(C(=O)NCc2ccco2)c2nc3ccccc3nc2n1CCc1ccccc1F | 28µM* | -24% | 8% | 16% | 56µM* | -1%
CCCCSc1nnc2c(n1)OC(c1ccc(Br)s1)N(C(C)=O)c1ccccc1-2 (stereo not drawn) | -2% | x | 1% | x | x | 6%
S=C(Nc1ccc2nsnc2c1)N1CCCCCC1 | x | 14% | 2% | 5% | 0% | -1%
Nn1c(SCC(=O)N2CCCCCC2)nnc1-c1ccncc1 | 0% | 5% | 0% | 4% | 12% | u
Cc1ccc(CSc2nnc([C@@H](N)C(C)C)o2)cc1 | 2% | x | 0% | x | x | 0%
CC(C)c1ccc(NC(=O)C2CCCN2S(=O)(=O)c2ccc3nc(-c4ccccc4)[nH]c3c2)cc1 (stereo not drawn) | -20% | x | 0% | x | x | 2%
N#C/C(=C(/O)CCl)c1nc2ccccc2[nH]1 | 1% | 5µM* | 4% | 10µM* | -23% | 7%
COC(C1CCCCC1)C(C)C(OCc1cccc(Br)c1)C(C)CO (stereo not drawn) | x | 7%[10 µM] | 0%[10.1 µM] | -1%[10 µM] | -1% | x
c1ccc2c(c1)CC/C2=N/Nc1nc2ccccc2[nH]1 | x | 1.1µM* | 3% | 5.6µM* | 35µM* | 16%
COc1ccc(N2CCN(S(=O)(=O)c3ccc4c(c3)CCCN4C(C)=O)CC2)cc1 | -2% | x | 0% | x | x | -1%
CCCCCC(=O)N/N=C(\C)c1ccccn1 | 1% | 0.35µM* | 1% | 0.56µM* | u | 1%
COc1ccc2nc3c(cc2c1)Cn1c-3nc2ccccc2c1=O | x | u | x | u | 6% | x
SMILES | ClpP mod | RORgamma inh | Epigenetic derep | VP16 counter | Sfp PPTase inh | PINK1 expr mod
COc1ccc(-c2oc3ncnc(N)c3c2-c2ccccc2)cc1 | 35µM* | -13% | -4% | -14% | 9% | 4%[38.3 µM]
O=[N+]([O-])c1ccccc1/C=N/n1c(-c2ccccc2)n[nH]c1=S | x | u | x | u | -13% | 2%
COc1ccc(C2=NCN(c3ccc(C)cc3)C(=S)N2)cc1 | 0% | -43% | -3% | 2.8µM* | 16% | 0%
O=C(N/N=C/c1cn(-c2ccccc2)nc1-c1cccnc1)c1ccccc1 | x | 5.6µM* | -1% | -2% | 5% | -1%
Cc1ccc(N2CCN(C(=O)c3cc(S(=O)(=O)N4CCCCC4)c[nH]3)CC2)c(C)c1 | 0% | x | -1% | x | x | -1%
CCN1CCCC1CNC(=O)c1cc2c(C)nc3ccccc3c2o1 (stereo not drawn) | 25µM* | -9% | -2% | -9% | 11% | 1%
O=C(NN=Cc1c(O)ccc2ccccc12)c1ccncc1 | -1% | x | x | x | x | -2%
Cc1cccc(C(=O)NC2=NCCS2)c1 | x | 11µM* | 0% | -29% | -3% | 2%
COc1ccc(NC2=NC(=S)N(c3ccccc3C)C23CCCCC3)cc1 | 0% | 7.1µM* | 0% | u | -10% | 3%
CCc1ccc(-n2c(=O)c3sc4ccccc4c3n(CC(=O)NCc3ccccc3)c2=O)cc1 | u | x | -3% | x | x | 0%
Cc1nc(N2CCN(C)CC2)c2cc(-c3ccccc3)sc2n1 | x | 14% | -3% | -4% | u | 1%
COc1ccc(-c2nc(C)c(CCNC(=O)c3c(F)cccc3F)s2)cc1 | 4% | x | 1% | x | x | 0%
O=C(N/N=C\c1c(O)ccc2ccccc12)c1cncc(Br)c1 | x | 5µM* | x | 4.5µM* | 11% | 6%
Cc1ccnc(NC(=S)NC(=O)c2cccs2)c1 | 16% | 2.2µM* | -1% | 4µM* | 1% | 1%
CN(C)/C=C1\C(=O)Nc2ccccc21 | 1% | -13% | 0% | -2% | 10% | -1%
O=C(N/N=C\c1c(O)ccc2ccccc12)c1ccc(O)cc1 | -7% | 5µM* | x | 5.6µM* | -7% | 0%
Cc1cc(CC(C)C)n(-c2nc3ccccc3c(=O)n2OCc2ccccc2)n1 | 4% | 1.6µM* | 1% | u | -4% | -2%
COC(=O)C1C2C=CC3(CN(Cc4ccco4)C(=O)C13)O2 (stereo not drawn) | 0% | 6% | 0% | 14% | 13µM* | 1%[38.3 µM]
Cc1ccc(NC(=S)NN2CCOCC2)c(C)c1 | -2% | 11µM* | -1% | u | 8% | -1%
